Reference: PubChem BioAssay AID1159580 (chemical genetic matrix, 2015)
Where “and” joins values, the source holds several entries; their conditions need not be identical. Equal values may be shown once. Hit rate of the full screen: of about 5,500 compounds, about 2,000 (36%) were called active. Another 18% or so got no clear call; they are omitted. Cut-off read from the data, not from the text of the source: active = normalized growth mostly below about 0.91 (no sharp cut-off); inconclusive = no clear call, values can overlap the other calls; inactive = mostly above about 0.92. This is one part of the list.

Test: chemical genetic growth profiling, strain panel (AID 1159580);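 note: tested at 20 µM; growth read once vehicle control cultures reached saturation at 30 °C; 1 = growth at the plate median or of vehicle wells; lower values mean less growth of the strain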
Conditions: growth OD

Measured: normalized growth

CN(C)CCN(Cc1cccs1)c1ccccn1
inactive: S. cerevisiae deletion strains, locus YJR075W, strain HOC1, active compounds read low 0.98 and 1.01 | S. cerevisiae deletion strains, locus YKL009W, strain mrt4, active compounds read low 1.02 | S. cerevisiae deletion strains, locus YKL068W, active compounds read low 1.01 | S. cerevisiae deletion strains, locus YKL085W, strain MDH1 (second series), active compounds read low 0.997 | S. cerevisiae deletion strains, locus YKL085W, strain MDH1, active compounds read low 0.997 | S. cerevisiae deletion strains, locus YKL160W, strain elf1, active compounds read low 1.01 | S. cerevisiae deletion strains, locus YKL190W, strain CNB1, active compounds read low 0.985 | S. cerevisiae deletion strains, locus YKR001C, strain vps1, active compounds read low 0.986 | S. cerevisiae deletion strains, locus YKR026C, strain gcn3, active compounds read low 1.01 | S. cerevisiae deletion strains, locus YKR091W, strain srl3, active compounds read low 1 | S. cerevisiae deletion strains, locus YLL001W, strain dnm1, active compounds read low 1.01 | S. cerevisiae deletion strains, locus YLL026W, active compounds read low 1 | S. cerevisiae deletion strains, locus YLL041C, strain sdh2, active compounds read low 1.01 | S. cerevisiae deletion strains, locus YLR027C, strain aat2, active compounds read low 1.01 | S. cerevisiae deletion strains, locus YLR039C, strain RIC1, active compounds read low 1.03 | S. cerevisiae deletion strains, locus YLR058C, strain SHM2, active compounds read low 1.02 | S. cerevisiae deletion strains, locus YLR102C, strain apc9, active compounds read low 1.01 | S. cerevisiae deletion strains, locus YLR113W, strain HOG1, active compounds read low 0.995 | S. cerevisiae deletion strains, locus YLR221C, strain rsa3, active compounds read low 1.01 | S. cerevisiae deletion strains, locus YLR258W, strain gsy2, active compounds read low 1.01 | S. cerevisiae deletion strains, locus YLR262C, strain YPT6 (second series), active compounds read low 1.01 | S. cerevisiae deletion strains, locus YLR262C, strain YPT6, active compounds read low 1.11 | S. cerevisiae deletion strains, locus YLR268W, strain sec22, active compounds read low 1.01 | S. cerevisiae deletion strains, locus YLR320W, strain mms22, active compounds read low 1.04 | S. cerevisiae deletion strains, locus YLR330W, strain CHS5, active compounds read low 1 | S. cerevisiae deletion strains, locus YLR342W, strain FKS1 (second series), active compounds read low 1.04 | S. cerevisiae deletion strains, locus YLR342W, strain FKS1, active compounds read low 1.01 | S. cerevisiae deletion strains, locus YLR357W, strain rsc2, active compounds read low 1.03 | S. cerevisiae deletion strains, locus YLR370C, strain arc18, active compounds read low 1.02 | S. cerevisiae deletion strains, locus YLR371W, strain rom2, active compounds read low 1.01 | S. cerevisiae deletion strains, locus YLR384C, strain iki3, active compounds read low 1.01 | S. cerevisiae deletion strains, locus YLR418C, strain cdc73, active compounds read low 1.02 | S. cerevisiae deletion strains, locus YML016C, strain PPZ1, active compounds read low 1.01 | S. cerevisiae deletion strains, locus YML032C, strain rad52, active compounds read low 0.988 | S. cerevisiae deletion strains, locus YML120C, strain ndi1, active compounds read low 1.01 | S. cerevisiae deletion strains, locus YML124C, strain tub3, active compounds read low 1.01 | S. cerevisiae deletion strains, locus YMR058W, strain fet3, active compounds read low 1.01 | S. cerevisiae deletion strains, locus YMR078C, strain ctf18, active compounds read low 1.02 | S. cerevisiae deletion strains, locus YMR125W, strain sto1, active compounds read low 1.01 | S. cerevisiae deletion strains, locus YMR129W, active compounds read low 1.01 | S. cerevisiae deletion strains, locus YMR205C, strain PFK2, active compounds read low 1.02 | S. cerevisiae deletion strains, locus YMR223W, strain ubp8, active compounds read low 1.05 | S. cerevisiae deletion strains, locus YMR231W, strain pep5, active compounds read low 1.01 | S. cerevisiae deletion strains, locus YMR307W, strain GAS1, active compounds read low 1.02 | S. cerevisiae deletion strains, locus YNL067W, strain RPL9B, active compounds read low 0.997 | S. cerevisiae deletion strains, locus YNL071W, strain lat1, active compounds read low 1 | S. cerevisiae deletion strains, locus YNL128W, strain TEP1, active compounds read low 1.02 | S. cerevisiae deletion strains, locus YNL153C, strain GIM3, active compounds read low 0.989 and 1.02 | S. cerevisiae deletion strains, locus YNL175C, strain NOP13, active compounds read low 1.02 | S. cerevisiae deletion strains, locus YNL183C, strain NPR1, active compounds read low 0.886 | S. cerevisiae deletion strains, locus YNL197C, strain WHI3, active compounds read low 0.992 | S. cerevisiae deletion strains, locus YNL209W, strain ssb2, active compounds read low 1 | S. cerevisiae deletion strains, locus YNL224C, strain SQS1, active compounds read low 1.01 | S. cerevisiae deletion strains, locus YNL233W, strain BNI4, active compounds read low 0.986 | S. cerevisiae deletion strains, locus YNL248C, strain rpa49, active compounds read low 1.02 | S. cerevisiae deletion strains, locus YNL250W, strain rad50, active compounds read low 1.02 | S. cerevisiae deletion strains, locus YNL271C, strain bni1, active compounds read low 1.01 | S. cerevisiae deletion strains, locus YNL298W, strain CLA4, active compounds read low 1.01 | S. cerevisiae deletion strains, locus YNL307C, strain MCK1, active compounds read low 1.02 | S. cerevisiae deletion strains, locus YNL322C, strain KRE1 (second series), active compounds read low 1.01 | S. cerevisiae deletion strains, locus YNL322C, strain KRE1, active compounds read low 0.991 | S. cerevisiae deletion strains, locus YNR049C, strain mso1, active compounds read low 1.02 | S. cerevisiae deletion strains, locus YNR052C, strain pop2, active compounds read low 1.01 | S. cerevisiae deletion strains, locus YOL006C, strain TOP1, active compounds read low 0.902 | S. cerevisiae deletion strains, locus YOL012C, strain htz1 0.737 | S. cerevisiae deletion strains, locus YOL147C, strain pex11, active compounds read low 1.02 | S. cerevisiae deletion strains, locus YOR001W, strain rrp6, active compounds read low 1 | S. cerevisiae deletion strains, locus YOR061W, strain CKA2, active compounds read low 1.01 | S. cerevisiae deletion strains, locus YOR069W, strain VPS5, active compounds read low 1.01 | S. cerevisiae deletion strains, locus YOR070C, strain gyp1, active compounds read low 1.01 | S. cerevisiae deletion strains, locus YOR080W, strain dia2, active compounds read low 1 | S. cerevisiae deletion strains, locus YOR083W, strain WHI5 (second series), active compounds read low 1.01 | S. cerevisiae deletion strains, locus YOR083W, strain WHI5, active compounds read low 1.01 | S. cerevisiae deletion strains, locus YOR106W, strain vam3, active compounds read low 0.998 | S. cerevisiae deletion strains, locus YOR136W, strain idh2, active compounds read low 1.01 | S. cerevisiae deletion strains, locus YOR144C, strain elg1, active compounds read low 1.01 | S. cerevisiae deletion strains, locus YOR184W, strain ser1, active compounds read low 1.01 | S. cerevisiae deletion strains, locus YOR231W, strain MKK1, active compounds read low 0.88 | S. cerevisiae deletion strains, locus YOR265W, strain rbl2, active compounds read low 1.01 | S. cerevisiae deletion strains, locus YOR270C, strain vph1, active compounds read low 1 | S. cerevisiae deletion strains, locus YOR290C, strain snf2, active compounds read low 1.01 | S. cerevisiae deletion strains, locus YOR316C, strain cot1, active compounds read low 1.01 | S. cerevisiae deletion strains, locus YPL051W, strain arl3, active compounds read low 1.01 | S. cerevisiae deletion strains, locus YPL055C, strain LGE1, active compounds read low 0.929 | S. cerevisiae deletion strains, locus YPL078C, strain atp4, active compounds read low 1 | S. cerevisiae deletion strains, locus YPL106C, strain sse1, active compounds read low 1 | S. cerevisiae deletion strains, locus YPL240C, strain hsp82, active compounds read low 1.01 | S. cerevisiae deletion strains, locus YPL256C, strain CLN2, active compounds read low 0.98 | S. cerevisiae deletion strains, locus YPR119W, strain clb2, active compounds read low 1.01 | S. cerevisiae deletion strains, locus YPR141C, strain kar3, active compounds read low 1 | S. cerevisiae deletion strains, locus YPR163C, strain tif3, active compounds read low 1.01 | S. cerevisiae deletion strains, locus YPR167C, strain met16, active compounds read low 1.01 | S. cerevisiae deletion strains, strain wtn01, active compounds read low 1.01 | S. cerevisiae strains, strain wild type, active compounds read low 1
active: S. cerevisiae deletion strains, locus YJR066W, strain TOR1, active compounds read low 0.82
